Test results reported in PubChem BioAssay (NCATS).
“And” between values parts separate entries of the source, which are not always exact repeats. Equal values may be shown once. Records with an inconclusive call do not appear. Values without a mark were called inactive. The source made the active and inactive calls. The call rests on the fitted dose curve; in most records, active means well fitted curve in the direction sought with a large enough effect; inconclusive means small, poorly fitted or top-dose-only effect, or another doubt; inactive means no such curve, though single readings can be large; an effect the other way counts as inactive or inconclusive.

experiment: Cell Viability - LYMP1-003 - Assay at 40 hr (AID 964); settings: LYMP1-003 lymphoblastoid viability; series mostly up to 92.2 µM; activity change, negative = cytotoxic: at the top concentration; further: nearly all actives have a fitted effect of over 60% in size; further: potency means the concentration at half of the fitted maximal effect; on activity change, negative = cytotoxic: on the % scale 0 is the no-effect control and ±100 the full control effect
Outline: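 Cells were seeded at 2500 per well and incubated 5 hr at 37 C. Compounds were added across a concentration series and left 40 hr at 37 C. CellTiter-Glo was added for 30 min at room temperature before luminescence reading.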

Row | SMILES | activity change, negative = cytotoxic [%] | Potency
1 | Clc1cc(Cl)c(Cl)cc1Cl | -6.15 | 
2 | CCO | -2.6 | 
3 | C=CC(=O)OCCOCCOCCOCCOC(=O)C=C |  | 12.6 µM (active) and 31.6 µM (active)
4 | Clc1cc(Cl)c(Cl)c(Cl)c1Cl | 4.31 | 
5 | CCCCC(CC)CN (stereo not drawn) |  | inactive
6 | O=NO |  | inactive
7 | c1ccc2c(c1)[nH]c1ccccc12 | 3 | 
8 | OCCNCCO | -2.71 | 
9 | Nc1ccc(Cl)cc1Cl | -9.13 | 
10 | CCC(C)c1ccccc1O (stereo not drawn) |  | inactive
11 | CC1=CC(C)(C)Nc2ccccc21 |  | inactive
12 | CN(C)C=O |  | inactive
13 | Cc1ccc(N)c([N+](=O)[O-])c1 | -2.36 | 
14 | CCCCOCCO |  | inactive
15 | CC(=O)OC/C=C(\C)CCC=C(C)C | -3.28 | 

experiment: Cell Viability - LYMP2-003 (AID 965); settings: LYMP2-003 lymphoblastoid cell viability; series mostly up to 92.2 µM; activity change, negative = cytotoxicity: at the top concentration;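 further: cells exposed to compounds for 24 h before reading; nearly all actives have a fitted effect of over 50% in size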; further: potency means the concentration at half of the fitted maximal effect;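 on activity change, negative = cytotoxicity: 0% = DMSO only and full effect = 92 µM tetraoctylammonium bromide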
Outline: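 Acute cytotoxicity is scored as a concentration-dependent drop in intracellular ATP, measured by luciferase luminescence in human lymphoblastoid cells treated for 24 hours at 37 C. AC50 values derive from Hill-equation modelling.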

Row | SMILES | Potency | activity change, negative = cytotoxicity [%]
16 | CCC(O)OC(O)CC (stereo not drawn) | inactive | 
17 | C=Cc1ccccc1Cl |  | 1.46
18 | c1ccc2c(c1)c1cccc3ccc4cccc2c4c31 |  | 14.5
19 | CCCCCCCCO |  | 4.8
20 | CCO[Si](CCCN)(OCC)OCC |  | 8.07
21 | CCO |  | 0.249
22 | C=CC(=O)OCCOCCOCCOCCOC(=O)C=C | 12.6 µM (active) and 15.8 µM (active) | 
23 | CCCCC(CC)CN (stereo not drawn) | inactive | 
24 | OCCNCCO |  | 15.7
25 | Cc1ccc(N)c([N+](=O)[O-])c1 |  | 20.8
26 | CCCCOCCO | inactive | 
27 | CC(=O)OC/C=C(\C)CCC=C(C)C |  | 24.9

experiment: Cell Viability - LYMP2-004 (AID 966); settings: LYMP2-004 lymphoblastoid cell viability, qHTS; series mostly up to 92.2 µM; activity change, negative = cytotoxicity: at the top concentration;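 further: plate controls were DMSO only for no effect and tetraoctylammonium bromide control for full effect; nearly all actives have a fitted effect of over 65% in size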
Outline: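 Cells seeded 2500/well, rested 5 hr at 37 C, dosed across a concentration series, incubated 24 hr at 37 C, then CellTiter-Glo added for 30 min at room temperature and luminescence read. Hill fitting gave AC50.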

Row | SMILES | activity change, negative = cytotoxicity [%] | Potency
28 | CCCN(CCC)C(=O)SCC | 10.8 | 
29 | COc1ccc2nc(N)sc2c1 | 11 | 
30 | CCC(O)OC(O)CC (stereo not drawn) | 7.75 | 
31 | Cc1cccc([N+](=O)[O-])c1C | 8.76 | 
32 | CC(C)=CCCC(C)CCO (stereo not drawn) | 0.798 | 
33 | O=[N+]([O-])c1cccc(Cl)c1Cl | 16.6 | 
34 | CCO[Si](CCCN)(OCC)OCC | -14.7 | 
35 | Clc1cc(Cl)c(Cl)cc1Cl | 27.7 | 
36 | CCCCC(CC)CN (stereo not drawn) | -15.4 | 
37 | Nc1ccc(Cl)cc1Cl | 7.95 | 
38 | CN(C)C=O |  | inactive

experiment: Cell Viability - LYMP2-005 (AID 967); settings: LYMP2-005 lymphoblastoid cell viability; series mostly up to 92.2 µM; activity change, negative = viability loss: at the top concentration; further: potency means the concentration at half of the fitted maximal effect;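 on activity change, negative = viability loss: plate controls were DMSO only for no effect and 92 µM tetraoctylammonium bromide control for full effect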
Outline: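 qHTS viability screen in LYMP2-005 cells: 24 h at 37 C with compound, ATP luminescence via CellTiter-Glo, AC50 from Hill curves.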

Row | SMILES | activity change, negative = viability loss [%] | Potency
39 | CCCN(CCC)C(=O)SCC | -21 | 
40 | COc1ccc2nc(N)sc2c1 | 32.1 | 
41 | ClCCCl | 18.6 | 
42 | CCC(O)OC(O)CC (stereo not drawn) |  | inactive
43 | C=Cc1ccccc1Cl | -18.8 | 
44 | c1ccc2c(c1)c1cccc3ccc4cccc2c4c31 | 6.19 | 
45 | Cc1cccc([N+](=O)[O-])c1C | 5.24 | 
46 | CC(C)=CCCC(C)CCO (stereo not drawn) | -6.59 | 
47 | O=[N+]([O-])c1cccc(Cl)c1Cl | 2.82 | 
48 | CCO[Si](CCCN)(OCC)OCC | -24.9 | 
49 | Clc1cc(Cl)c(Cl)cc1Cl | 0.355 | 
50 | CCO | 10.9 | 
51 | C=CC(=O)OCCOCCOCCOCCOC(=O)C=C |  | 10 µM (active) and 15.8 µM (active)
52 | Clc1cc(Cl)c(Cl)c(Cl)c1Cl | 5.14 | 
53 | CCCCC(CC)CN (stereo not drawn) |  | inactive
54 | O=NO |  | inactive
55 | c1ccc2c(c1)[nH]c1ccccc12 | -21 | 
56 | OCCNCCO | 17.6 | 
57 | Nc1ccc(Cl)cc1Cl | 0.801 | 
58 | CCC(C)c1ccccc1O (stereo not drawn) |  | inactive
59 | CC1=CC(C)(C)Nc2ccccc21 |  | inactive
60 | CN(C)C=O |  | inactive
61 | Cc1ccc(N)c([N+](=O)[O-])c1 | 12.2 | 
62 | CCCCOCCO |  | inactive
63 | CC(=O)OC/C=C(\C)CCC=C(C)C | 8.55 | 
